Results filed as inconclusive are left out. A call without a number means that no potency is given here. Active and inactive are the calls of the source. The call rests on the fitted dose curve; in most records, active means well fitted curve in the direction sought with a large enough effect; inconclusive means small, poorly fitted or top-dose-only effect, or another doubt; inactive means no such curve, though single readings can be large or run the other way.
Assay: qHTS Assay for Inhibitors of Histone Lysine Methyltransferase G9a: Hit Confirmation in b-rIgG Counterscreen
Summary of the method: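 Counterscreen for AlphaScreen artifacts: compounds pin-transferred onto biotinylated rabbit IgG (1 nM final), 15 min at room temperature, then streptavidin donor and anti-rIgG acceptor beads (20 ug/mL each final) added; signal read after 15 min in the dark.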

Row | Structure (SMILES) | Potency
1 | COc1ccc(NC(=O)c2ccc(-c3ccc(-c4noc(C)n4)cc3C)cc2)cc1N1CCN(C)CC1 | 28.2 µM (active)
2 | Nc1nc2ccc(Cl)cc2c2nc(-c3ccco3)nn12 | inactive
